Data taken from publication PMC5540273 (PLoS ONE, 2017).

System: T1, PRKR
T1 construct: gene EIF2AK2
Settings: concentration: 1 μM, replicates: in singlicate; n = 1
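Note: KINOMEscan kinase panel screen.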

Compound	%Inh [%]
COc1ccc(Nc2ncc(C#N)c(Nc3ccccc3C(N)=O)n2)cc1N1CCN(C)CC1.Cl [GSK1558669]	87
O=C(Nc1cccc(-c2nn3ncccc3c2-c2ccnc(Nc3cccc(C(F)(F)F)c3)n2)c1)c1c(F)cccc1F [GSK299495]	0
Cc1cccc(-c2nc(Nc3ccc4ncsc4c3)c3ccccc3n2)n1 [GW867588]	17
Cl.Nc1ncnc2occ(-c3ccc(NC(=O)Nc4cc(C(F)(F)F)ccc4F)cc3)c12 [SB-707548]	28
C[C@@H](Oc1cc(-n2cnc3ccc(NC(=O)NC(C)(C)C)cc32)sc1C(N)=O)c1ccccc1Cl [GSK346294]	0
c1ccc(-c2cc(-c3c[nH]nc3-c3ccccn3)ccn2)cc1 [GW576604]	3
Cc1nnc(-c2ccc3occ(-c4ccc(C(C)O)cc4)c3c2)o1 (stereo not shown)	0
CC(C)Oc1ccc2c(-c3ccnc(Nc4ccc(N5CCN(C)CC5)cc4)n3)cnn2n1 [GW696155]	92.2
NS(=O)(=O)c1cccc(-c2ccc3ncc(N4CCOCC4)nc3c2)c1 [GSK1535721]	10
Fc1ccc(-c2ncn(CCCN3CCOCC3)c2-c2ccccn2)cc1 [SB-211742]	12
CN(C1=C(c2ccccc2)C(=O)NC1=O)c1ccccc1 [SB-334860]	17
CCc1nc(-c2cccc(C)c2)c(-c2ccnc(NCc3ccccc3)c2)s1	0
O=C(NCCNc1ccnc(Nc2ccc(F)cc2)n1)Nc1ccccc1F [GSK1379880]	0
